HIF-2a block = inhibitors of HIF-2a; inhibition, % at 18.8 µM; 360,000 tested, 0.72% active; 786-0 RCC cells HIF-2a reporter, luciferase luminescence, overnight; AID 624352;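 active = inhibition of the luminescence signal of 40% or more relative to plate controls, in a single-dose primary screen at 18.75 µM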
Peg3 promoter = reduces Peg3 promoter-driven luciferase expression in HeLa | HeLa PEG-Prom luciferase reporter, luminescence, overnight | inhibition, % at 20 µM | 360,000 tested, 1.7% active;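 active = inhibition of at least 50% at 20 µM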
TROY signal inh = blocks TROY-dependent signaling in reporter cells; Q293 LMP1-TROYcd NF-kB luciferase reporter, 4 h; inhibition, % at 10 µM; 360,000 tested, 0.98% active; AID 1347056;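 active = compounds whose plate-normalised and pattern-corrected inhibition of the luciferase reporter signal at the single screening dose is 50% or more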
KKLEB cytotox = CF airway cell cytotoxicity counter-screen. KKLEB CF airway cells viability, ATPlite luminescence, overnight; hits give low values; cells stimulated with P. aeruginosa culture filtrate. activity change (cytotoxicity), % at 5 µM. 360,000 tested, 0.36% active. AID 602141;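 active = corrected activity change at or below -50% at 5 µM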
TWEAK Fn14 block = TWEAK-Fn14 signaling inhibition; inhibition, % at 10 µM; TWEAK-stimulated Fn14 reporter cells, luciferase luminescence, 8 h; AID 1159606; 360,000 tested, 2% active; in the data active = inhibition above about 50%
CF NFkB inh = inhibitors of cystic fibrosis induced NF-kB | KKLEB NF-kB-GFP reporter, PAF-induced, GFP fluorescence overnight | inhibition, % at 5 µM | 360,000 tested, 0.86% active | AID 588850;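 active = at least 50% inhibition at 5 µM, scaled per plate between neutral and stimulator controls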;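 also: PAF is a Pseudomonas aeruginosa culture filtrate used as stimulus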
A number is an active result; n = inactive; x = not tested or not shown. In the library only some 3.9% were active in any assay of this set; here they are far more common.

SMILES | HIF-2a block | Peg3 promoter | TROY signal inh | KKLEB cytotox | TWEAK Fn14 block | CF NFkB inh
CCc1nc(N)c(C#N)c(-c2ccc(F)cc2)c1C | n | n | n | n | n | n
N/C(=N\N=C/c1ccc(Br)cc1)N/N=C\c1ccc(Br)cc1 | n | 102 | n | n | n | n
CCC(=O)N1CCC(C)(C(=O)Nc2nccc3ccccc23)C1 (configuration not stated) | n | n | n | n | n | n
Clc1ccccc1-c1nc2ccccc2c2nc3ccccc3n12 | n | n | 57.1 | n | n | n
CCN(CC(=O)Nc1ccccc1C(F)(F)F)C(=O)COc1cccc2c1OC(C)(C)C2 | n | n | n | n | n | n
O=C(COC(=O)c1ccccc1-n1cnnn1)c1ccccc1 | n | n | n | n | n | n
O=C1CC(=O)N(Cc2ccco2)C(=S)N1 | n | n | n | n | 51.3 | n
CN(CC(=O)Nc1ccc(C#N)cc1)Cc1ccc(Cl)cc1 | n | n | n | n | n | n
CCS(=O)(=O)N1CCC(NC(=O)C(Cc2cccc(OC)c2OC)NC(C)=O)CC1 (configuration not stated) | n | n | n | n | 85.0 | n
COc1ccc(-n2c(N)c(C(=O)NCc3ccco3)c3nc4ccccc4nc32)cc1 | n | n | n | n | 66 | n
CCN1CCN(c2nc(-c3ccccc3Cl)nc3ccccc23)CC1 | n | n | n | n | 68 | n
Cc1ccccc1Cn1cc(NC(=O)c2cc(-c3ccco3)on2)cn1 | n | n | n | n | n | n
CCN=C1NN=C(c2cc(C)n(Cc3ccco3)c2C)CS1 | 67 | n | n | n | n | n
O=C(CN1C(=O)NC2(CCc3ccccc32)C1=O)c1ccc(Cl)cc1 (configuration not stated) | n | n | n | n | n | n
CCN1C(=NCCOC)N[C@@H](c2cccc(F)c2)C(C(=O)OC)=C1C | n | n | n | n | n | n
NC(=O)CSc1nc2ccccc2c(=O)n1Cc1ccco1 | n | n | n | n | n | n
N#C/C(=C\c1ccc(Cl)cc1Cl)c1n[nH]c(Cn2cncn2)n1 | n | n | x | n | 65 | n
CCOc1cccc(NC(=O)c2cccc(F)c2)c1 | n | n | n | n | n | n
Cc1c(/C(O)=C2/C(=O)C(=O)N(CCN3CCOCC3)C2c2ccco2)cnn1-c1ccccc1 (configuration not stated) | n | n | 74 | n | 85 | n
Nc1c(-c2ccc3c(c2)OCCO3)oc2ccccc2c1=O | n | n | n | n | 54.9 | n
Cn1cc(C(=O)CCl)c2ccccc21 | n | 50 | n | n | n | 54
Cc1ccc2[nH]c3c(c2c1)CCCC3NCCO (configuration not stated) | n | 52 | n | n | n | n
O=C(NCc1ccc(F)cc1Cl)C1CCN(S(=O)(=O)N2CCCCC2)CC1 | n | n | n | n | n | n
C#CCOCCOCCOCCNc1nc(N2CCN(C(=O)[C@H](CC(N)=O)n3cc(C(N)[C@@H](C)CC)nn3)CC2)nc(N2CCN(C(=O)[C@H](CCC(=O)O)n3cc([C@@H](N)CCCCN)nn3)CC2)n1 (some centres not stated) | n | n | n | n | n | n
COc1ccc(CNc2nc(S(=O)(=O)c3ccccc3)c(Cl)s2)cc1OC | n | n | n | n | 70 | n
SMILES | HIF-2a block | Peg3 promoter | TROY signal inh | KKLEB cytotox | TWEAK Fn14 block | CF NFkB inh
COc1cccc(N2CCN(c3ncnc4c3[nH]c3ccc(F)cc34)CC2C)c1 (configuration not stated) | n | 114.0 | 86.2 | n | 104.5 | 87.7
FC(F)(F)c1nc(N2CCCC2)ncc1-c1nnnn1-c1ccccc1 | n | n | n | n | 51 | n
CCCCCN=Cc1c(C)[nH]n(-c2nc3ccccc3s2)c1=O | n | n | n | n | 87 | n
CC(=O)Nc1ccc(-c2ccnc(-c3ccc(NC(C)=O)cc3)n2)cc1 | n | n | n | n | 62 | n
CCOc1ccc(NC(=O)/C(C#N)=C/c2cn(CC(=O)O)c3ccccc23)cc1 | n | n | n | n | 92 | n
COc1ccc(CC(=O)N2CCOCC2)cc1 | n | n | n | n | 99.2 | n
O=C(/C=C/c1cccs1)N1CCN(c2ccc(F)cc2)CC1 | n | n | n | n | n | n
O=C(Nc1cc(Sc2nc3ccccc3s2)cc([N+](=O)[O-])c1)c1cccc(F)c1F | n | n | n | n | 58 | n
Oc1cc(NCc2ccc(Cl)cc2)cc2cccnc12 | n | n | n | n | n | n
COc1ccc(C(=O)Nc2ccc3ccccc3c2)cc1 | n | n | n | n | 72 | n
O=C1C(=O)c2ccccc2C(O)=C1CCCCl | n | n | n | n | n | 79
COC(=O)c1sc2ccc(C)cc2c1C(=O)OC | n | n | n | n | n | n
O=C1C=C(Nc2ccccc2O)c2ccccc2C1=O | n | n | n | -64 | n | 64
CCn1cc(C(=O)NCc2ccccc2)c(=O)c2cc(F)c(N3CCN(C(=O)c4ccco4)CC3)cc21 | n | 68 | n | n | 68 | n
COCCCNc1nc2cc(OC)c(OC)cc2c2nc(-c3ccccc3)nn12 | n | 54 | n | n | n | n
Cc1ccnc(NC(=O)CCC2CCCCC2)c1 | n | n | n | n | n | n
Cc1ccc(S(=O)(=O)N2CCCCC2)cc1NC(=O)c1ccc(Br)o1 | n | n | n | n | n | n
Cc1oc2c(cc(NS(=O)(=O)c3ccc(C(C)C)cc3)c3ccccc32)c1C(=O)O | n | n | n | n | n | n
CCCc1ccc2oc(C(=O)N3CCCC3)c(C)c2c1 | n | n | n | n | n | n
COc1ccccc1OCC(=O)NNC(=O)C1CCN(c2ncnc3sc(C)c(C)c23)CC1 | n | n | n | n | n | n
CC(O)c1nc2ccccc2n1C/C=C/c1ccccc1 (configuration not stated) | n | n | n | n | n | n
N#Cc1cc(C(=O)c2cc(Br)ccc2O)cn(C2CCCCC2)c1=O | n | 52 | n | n | n | n
C#CC[N+](C)(C)CCCCCCCCCC | n | n | n | n | n | 52
S=C(NCCCN1CCOCC1)Nc1ccc(Nc2ccccc2)cc1 | n | n | n | n | n | n
CCNc1nc(NCC)nc(N(C#N)C(C)C)n1 | n | n | n | n | 76 | n
NC(CCc1ccccc1)c1csc(Nc2ccccn2)n1 (configuration not stated) | n | n | n | n | n | n
Cc1ccc(C)c(S(=O)(=O)N(C)C2(C)CCS(=O)(=O)C2)c1 (configuration not stated) | n | n | n | n | n | n
CCOCC(=O)Nc1nnc(COc2ccc(Cl)cc2)s1 | n | n | n | n | n | n
O=C(NCCO)C(=O)NCC1OCCCN1S(=O)(=O)c1cccs1 (configuration not stated) | n | n | n | n | n | n
Nn1cnnc1N/N=C/c1ccc(Cl)c([N+](=O)[O-])c1 | n | n | n | n | n | n
